Values without a mark were called inactive. Activity calls are given as the source filed them. Calls come from the whole dose curve; as a rule, active = well fitted activation curve with a large enough effect; inconclusive = small, poorly fitted or top-dose-only effect; inactive = flat fitted curve, though single readings scatter.

This assay in a line: Cellular Toxicity (caspase-3) Mesangial (AID 660).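 Note: combined caspase 3 and 7 activity read by Caspase-Glo luminescence; cells exposed to compound for 16 h before the caspase read.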 The conditions noted are these: mesangial cells, normalized: DMSO 0%, 100 µM tamoxifen 100%; at 91.7 µM (top of the series). The source says:
NIH Chemical Genomics Center [NCGC]
NIH Molecular Libraries Screening Centers Network [MLSCN]
National Institutes of Environmental Health Sciences [NIEHS]
National Toxicology Program [NTP]
We have developed a 1536-well cell-based assay for quantitative high throughput screening (qHTS) against a number of cell lines to determine in vitro caspase 3/7 of small molecules. This particular assay uses the mesangial cell line which is derived from normal human renal glomeruli.
NCGC Assay Protocol Summary:
The Caspase-Glo 3/7 assay (Promega) is a homogeneous method to measure caspase-3 and caspase-7 activities in cultured cells. The quantitation of caspase 3/7 activity is based on the cleavage of a peptide-aminoluciferin substrate. After caspase cleaves the substrate the free aminoluciferin is liberated and serves as the substrate of luciferase, which generates the light. The luminescent signal is proportional to amount of caspase 3/7 activity present.
Using the Caspase-Glo 3/7 assay, the amount of caspase 3/7 activity was measured in the mesangial cell line with complete culture medium following compound treatment for 16 hours. The assay was performed in opaque white 1536-well plates. In the screen, tamoxifen and doxorubicin were used as positive controls. Library compounds were measured for their ability to cause the activation of caspase 3/7 in the cell line, as reflected by an increase in luminescence signal, in a concentration-dependent manner. Data were normalized to the controls for basal activity (DMSO only) and 100% stimulation (100 uM tamoxifen). AC50 values were determined from concentration-response data modeled with the standard Hill equation.
qHTS protocol for caspase 3/7 assay in mesangial cell line
[Step] [Parameter] [Value] [Description]
1. Reagent; 5 uL; 1000 mesangial cells/well
2. Time; 5 hr; 37 °C incubation
4. Controls; 23 nL; Tamoxifen 0.23 uM to 100 uM & doxorubicin 7.0 pM to 100 uM
5. Time; 16 hr; 37 °C incubation
6. Reagent; 5 uL; Caspase-Glo 3/7 reagent
7. Time; 20 min; Room Temperature
8. Detection; Luminescence; Viewlux plate reader
Keywords: caspase 3/7, apoptosis, mesangial cell line, luminescence, NTPHTS, NTPHTS_NCGC, NIEHS, EPA, DSSTox, MLSMR, MLSCN, NIH Roadmap, qHTS, NCGC
On to `O=C(O)Cc1cccc2ccccc12`, for which the caspase-3 activation was 0.654%. With `CCCNC(=O)NS(=O)(=O)c1ccc(Cl)cc1` the figure was -0.968%; with `O=c1cc(-c2ccc(O)cc2)oc2cc(O)cc(O)c12`, -2.47%; with `CC(=O)c1ccc(S(=O)(=O)NC(=O)NC2CCCCC2)cc1`, 0.0312%.

As to `CC(=O)O[C@]1(C(C)=O)CC[C@H]2[C@@H]3C=C(Cl)C4=CC(=O)[C@@H]5C[C@@H]5[C@]4(C)[C@H]3CC[C@@]21C`, the caspase-3 activation was -0.0763%. For `O=C(O)c1cc(O)c2c(c1)C(=O)c1cccc(O)c1C2=O`, the caspase-3 activation is -1.07%. With `O=C1NC(=O)C(c2ccccc2)(c2ccccc2)N1` the figure was 0.351%; with `CCCCC1C(=O)N(c2ccccc2)N(c2ccccc2)C1=O`, 0.46%; with `CCn1cc(C(=O)O)c(=O)c2ccc(C)nc21`, -0.0498%. With `O=c1c(O)c(-c2ccc(O)cc2)oc2cc(O)cc(O)c12` the figure was -0.85%. With `CC1=C(/C=C/C(C)=C/C=C/C(C)=C/C(=O)Nc2ccc(O)cc2)C(C)(C)CCC1` the figure was 91% (active); with `O=c1c(-c2ccc(O)cc2)coc2cc(O)ccc12`, -3.39%; with `CN(C)CCC(c1ccccc1)c1ccccn1` (centres undefined), 0.331%. As to `O=c1[nH]cnc2c1ncn2[C@H]1CC[C@@H](CO)O1`, the caspase-3 activation is -0.684%.

The record behind these values is PubChem BioAssay (NCATS).
